# From PubChem BioAssay (NCI)
# About 79,000 compounds went through this panel and 15% of them were active in at least one assay; those are over-represented in the sample as a whole. Unmarked numbers belong to inactive results. The source made the active and inactive calls. No stated cut-off is given here; in the data, active means growth inhibition above about 70%; inactive means the rest.
# Experiments:
# [1] = NCI Yeast Anticancer Drug Screen. Data for the mec2-1 strain (AID 157); settings: S. cerevisiae mec2-1 strain, active compounds read high
# In short: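 Test agents were screened against the mec2-1 yeast strain, with defined DNA repair or cell cycle alteration. Growth was scored as inhibition against vehicle-only controls.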
# [2] = NCI Yeast Anticancer Drug Screen. Data for the rad14 strain (AID 159);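 further: 0% = growth of vehicle-treated control cultures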; settings: S. cerevisiae rad14 strain growth inhibition, active compounds read high
# In short: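 A mutant yeast strain defective in DNA damage repair is treated with compound; inhibition of its growth is scored against untreated, vehicle-exposed cultures.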
# [3] = NCI Yeast Anticancer Drug Screen. Data for the sgs1 mgt1 strain (AID 161);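 further: 0% = growth of cultures given vehicle only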; settings: S. cerevisiae sgs1 mgt1 strain, active compounds read high
# In short: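 Genetically altered yeast, compound exposure, growth inhibition relative to vehicle.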
# [4] = NCI Yeast Anticancer Drug Screen. Data for the CLN2oe strain (AID 163);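 further: 0% = growth of vehicle-only control cultures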; settings: S. cerevisiae CLN2oe strain, active compounds read high
# In short: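 Here, growth inhibition in a cell-cycle-altered yeast strain after compound exposure was quantified against vehicle control growth.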
# [5] = NCI Yeast Anticancer Drug Screen. Data for the cln2 rad14 strain (AID 165);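 further: 0% = growth equal to vehicle treated cultures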; settings: S. cerevisiae cln2 rad14 strain, active compounds read high
# In short: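 Growth of compound-exposed yeast (cln2 rad14 genotype) measured and expressed as inhibition relative to vehicle.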
# [6] = NCI Yeast Anticancer Drug Screen. Data for the bub3 strain (AID 167); settings: S. cerevisiae bub3 mutant strain, active compounds read high
# In short: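 Steps: expose the mutant yeast strain to compound; grow alongside vehicle-treated cultures; measure growth; express inhibition against the vehicle cultures.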
# [7] = NCI Yeast Anticancer Drug Screen. Data for the wt2 strain (AID 169);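 further: 0% = growth of vehicle-treated yeast cultures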; settings: S. cerevisiae wt2 strain growth inhibition, active compounds read high
# In short: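 Genetically defined yeast strains from a DNA-repair/cell-cycle panel were used. Compound-exposed yeast growth was measured, and the inhibition was calculated relative to vehicle treatment.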
# [8] = NCI Yeast Anticancer Drug Screen. Data for the mlh1 strain (AID 171);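 further: 0% = growth of vehicle-treated control cultures of the same strain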; settings: S. cerevisiae mlh1 strain growth inhibition, active compounds read high
# In short: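 Here the genetically defined yeast mutant is grown with each compound, and the extent to which its growth falls below that of vehicle-exposed cells is reported.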
# [9] = NCI Yeast Anticancer Drug Screen. Data for the sgs1 strain (AID 173);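 further: 0% = growth of vehicle-only control cultures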; settings: S. cerevisiae sgs1 mutant, active compounds read high
# In short: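 Relative growth inhibition, referenced to vehicle, was determined in a yeast strain with a defined alteration affecting DNA damage repair or cell cycle control after compound exposure.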
# [10] = NCI Yeast Anticancer Drug Screen. Data for the mlh1 rad18 strain (AID 175); settings: S. cerevisiae mlh1 rad18 strain growth inhibition, active compounds read high
# In short: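 In this whole-cell yeast screen, a strain with altered DNA damage repair is challenged with compound, and its growth is measured against matched vehicle-treated controls.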
# [11] = NCI Yeast Anticancer Drug Screen. Data for the rad18 strain (AID 177); settings: S. cerevisiae rad18 mutant growth inhibition, active compounds read high
# In short: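 Screen uses a yeast strain with a defined lesion in DNA damage repair; compound effect is read as loss of growth compared to untreated vehicle cultures.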
# [12] = NCI Yeast Anticancer Drug Screen. Data for the rad52 strain (AID 147);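 further: 0% = growth of vehicle-treated control cultures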; settings: S. cerevisiae rad52 mutant growth inhibition, active compounds read high
# In short: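 Measured: yeast growth inhibition. System: strain with a defined DNA damage repair alteration. Reference: vehicle-treated control cultures.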
# [13] = NCI Yeast Anticancer Drug Screen. Data for the wt1 strain (AID 149);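 further: 0% = growth of vehicle-treated wt1 cultures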; settings: S. cerevisiae wt1 strain (SPY 50644) growth inhibition, active compounds read high
# In short: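 Compounds are added to wt1 yeast cultures. Growth is then measured. Inhibition is expressed relative to vehicle-treated controls.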
# [14] = NCI Yeast Anticancer Drug Screen. Data for the mgt1 strain (AID 153); settings: S. cerevisiae mgt1 mutant growth inhibition, active compounds read high
# In short: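 After exposure of the mgt1 yeast mutant to compound, growth was measured and reported as inhibition compared with vehicle controls.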
# [15] = NCI Yeast Anticancer Drug Screen. Data for the rad50 strain (AID 155);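 further: 0% = growth of vehicle-only cultures of the same strain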; settings: S. cerevisiae rad50 strain growth inhibition, active compounds read high
# In short: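 Inhibition values express reduced yeast growth in compound-treated cultures relative to vehicle-treated controls.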
# [16] = at 5.0 µM (retest, dose inferred, filed as 0.5)
# [17] = at 50.0 µM (retest, dose inferred, filed as 5.0)
structure (smiles),measurement,setting,value
CCC(OC(C)=O)C1CC(C(C)C)CCC1C (stereo unspecified),growth inhibition,[1]; at 100.0 µM,76% (active)
same,growth inhibition,[2]; at 1.2 µM,0%
same,growth inhibition,[2]; at 3.7 µM,0%
same,growth inhibition,[2]; at 11.0 µM,5%
same,growth inhibition,[2]; at 33.0 µM,17%
same,growth inhibition,[2]; at 100.0 µM,99% (active)
same,growth inhibition,[3]; [16],-7%
same,growth inhibition,[3]; [17],39%
same,growth inhibition,[3]; at 50.0 µM,21.8%
same,growth inhibition,[4]; at 1.2 µM,-4%
same,growth inhibition,[4]; at 3.7 µM,-5%
same,growth inhibition,[4]; at 11.0 µM,2%
same,growth inhibition,[4]; at 33.0 µM,0%
same,growth inhibition,[4]; at 100.0 µM,5%
same,growth inhibition,[5]; [16],9%
same,growth inhibition,[5]; [17],73% (active)
same,growth inhibition,[5]; at 50.0 µM,72.2% (active)
same,growth inhibition,[6]; at 1.2 µM,-2%
same,growth inhibition,[6]; at 3.7 µM,-1%
same,growth inhibition,[6]; [16],0%
same,growth inhibition,[6]; at 11.0 µM,-3%
same,growth inhibition,[6]; at 33.0 µM,-2%
same,growth inhibition,[6]; [17],29%
same,growth inhibition,[6]; at 50.0 µM,21.4%
same,growth inhibition,[6]; at 100.0 µM,84% (active)
same,growth inhibition,[7]; at 1.2 µM,-1%
same,growth inhibition,[7]; at 3.7 µM,7%
same,growth inhibition,[7]; at 11.0 µM,0%
same,growth inhibition,[7]; at 33.0 µM,-3%
same,growth inhibition,[7]; at 100.0 µM,40%
same,growth inhibition,[8]; at 1.2 µM,0%
same,growth inhibition,[8]; at 3.7 µM,1%
same,growth inhibition,[8]; at 11.0 µM,4%
same,growth inhibition,[8]; at 33.0 µM,8%
same,growth inhibition,[8]; at 100.0 µM,54%
same,growth inhibition,[9]; at 1.2 µM,-1%
same,growth inhibition,[9]; at 3.7 µM,1%
same,growth inhibition,[9]; at 11.0 µM,6%
same,growth inhibition,[9]; at 33.0 µM,18%
same,growth inhibition,[9]; at 100.0 µM,95% (active)
same,growth inhibition,[10]; [16],-1%
same,growth inhibition,[10]; [17],19%
same,growth inhibition,[10]; at 50.0 µM,27.6%
same,growth inhibition,[11]; at 1.2 µM,2%
same,growth inhibition,[11]; at 3.7 µM,2%
same,growth inhibition,[11]; at 11.0 µM,4%
same,growth inhibition,[11]; at 33.0 µM,11%
same,growth inhibition,[11]; at 100.0 µM,83% (active)
OB(O)c1ccccc1C#Cc1ccccc1,growth inhibition,[12]; at 1.2 µM,3%
same,growth inhibition,[12]; at 3.7 µM,4%
same,growth inhibition,[12]; at 11.0 µM,8%
same,growth inhibition,[12]; at 33.0 µM,21%
same,growth inhibition,[12]; at 100.0 µM,27%
same,growth inhibition,[13]; at 1.2 µM,-2%
same,growth inhibition,[13]; at 3.7 µM,-2%
same,growth inhibition,[13]; at 11.0 µM,2%
same,growth inhibition,[13]; at 33.0 µM,8%
same,growth inhibition,[13]; at 100.0 µM,15%
same,growth inhibition,[14]; at 1.2 µM,1%
same,growth inhibition,[14]; at 3.7 µM,3%
same,growth inhibition,[14]; at 11.0 µM,8%
same,growth inhibition,[14]; at 33.0 µM,14%
same,growth inhibition,[14]; at 100.0 µM,18%
same,growth inhibition,[15]; at 1.2 µM,5%
same,growth inhibition,[15]; at 3.7 µM,13%
same,growth inhibition,[15]; [16],-14%
same,growth inhibition,[15]; at 11.0 µM,20%
same,growth inhibition,[15]; at 33.0 µM,29%
same,growth inhibition,[15]; [17],21%
same,growth inhibition,[15]; at 50.0 µM,96.3% (active)
same,growth inhibition,[15]; at 100.0 µM,43%
same,growth inhibition,[1]; at 1.2 µM,-1%
same,growth inhibition,[1]; at 3.7 µM,6%
same,growth inhibition,[1]; [16],-5%
same,growth inhibition,[1]; at 11.0 µM,12%
same,growth inhibition,[1]; at 33.0 µM,21%
same,growth inhibition,[1]; [17],1%
same,growth inhibition,[1]; at 50.0 µM,64.5%
same,growth inhibition,[1]; at 100.0 µM,28%
same,growth inhibition,[2]; at 1.2 µM,2%
same,growth inhibition,[2]; at 3.7 µM,2%
same,growth inhibition,[2]; at 11.0 µM,12%
same,growth inhibition,[2]; at 33.0 µM,27%
same,growth inhibition,[2]; at 100.0 µM,37%
same,growth inhibition,[3]; [16],-16%
same,growth inhibition,[3]; [17],22%
same,growth inhibition,[3]; at 50.0 µM,76.8% (active)
same,growth inhibition,[4]; at 1.2 µM,7%
same,growth inhibition,[4]; at 3.7 µM,9%
same,growth inhibition,[4]; at 11.0 µM,23%
same,growth inhibition,[4]; at 33.0 µM,43%
same,growth inhibition,[4]; at 100.0 µM,40%
same,growth inhibition,[5]; [16],-12%
same,growth inhibition,[5]; [17],13%
same,growth inhibition,[5]; at 50.0 µM,55.8%
same,growth inhibition,[6]; at 1.2 µM,8%
same,growth inhibition,[6]; at 3.7 µM,2%
same,growth inhibition,[6]; [16],-20%
same,growth inhibition,[6]; at 11.0 µM,21%
same,growth inhibition,[6]; at 33.0 µM,34%
same,growth inhibition,[6]; [17],43%
same,growth inhibition,[6]; at 50.0 µM,76.8% (active)
same,growth inhibition,[6]; at 100.0 µM,46%
same,growth inhibition,[7]; at 1.2 µM,-2%
same,growth inhibition,[7]; at 3.7 µM,-1%
same,growth inhibition,[7]; at 11.0 µM,7%
same,growth inhibition,[7]; at 33.0 µM,23%
same,growth inhibition,[7]; at 100.0 µM,24%
same,growth inhibition,[8]; at 1.2 µM,-2%
same,growth inhibition,[8]; at 3.7 µM,6%
same,growth inhibition,[8]; at 11.0 µM,4%
same,growth inhibition,[8]; at 33.0 µM,14%
same,growth inhibition,[8]; at 100.0 µM,14%
same,growth inhibition,[10]; [16],13%
same,growth inhibition,[10]; [17],68%
same,growth inhibition,[10]; at 50.0 µM,75.8% (active)
same,growth inhibition,[11]; at 1.2 µM,1%
same,growth inhibition,[11]; at 3.7 µM,2%
same,growth inhibition,[11]; at 11.0 µM,13%
same,growth inhibition,[11]; at 33.0 µM,41%
same,growth inhibition,[11]; at 100.0 µM,54%
